Source: PubChem BioAssay
FBPA coupling cs: qHTS Assay for Inhibitors of Fructose-1,6-bisphosphate Aldolase from Giardia Lamblia: Coupling assay counterscreen. AID 2472, 2010. activity change, negative = inhibition, % at 58.2 µM, hits read low. coupling enzyme system counterscreen, AmpLite Red fluorescence. actives 0.67% (n = 290,000); in the data active = activity change below about -30%
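Activity here indicates interference with the coupling reaction, not aldolase inhibition. Compounds at 57.5 uM final met coupling enzymes for 10 min at RT; substrate and AmpLite Red detection followed, with a 525/598 nm fluorescence read after 20 min.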
KDM4E inh: qHTS Assay for Inhibitors of Human Jumonji Domain Containing 2E (JMJD2E); JMJD2E catalytic domain, FDH-coupled NADH fluorescence (FDH is formaldehyde dehydrogenase); Potency, µM (highest dose often 57.1 µM), for inactives: at the top dose activity change, negative = inhibition, hits mostly inhibitors; actives 1.6% (n = 230,000); active = well fitted inhibition curve with a large enough effect, not every such curve was filed as active; inconclusive = small, poorly fitted or top-dose-only effect, or another doubt; inactive = no such curve, though single readings can be large or run the other way;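 note: potency is the fitted concentration of half-maximal effect; 0% = wells with enzyme and -100% = buffer wells without enzyme; nearly all actives have a fitted effect of over 50% in size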
Target sequence (B2RXH2 1-337 limits assumed): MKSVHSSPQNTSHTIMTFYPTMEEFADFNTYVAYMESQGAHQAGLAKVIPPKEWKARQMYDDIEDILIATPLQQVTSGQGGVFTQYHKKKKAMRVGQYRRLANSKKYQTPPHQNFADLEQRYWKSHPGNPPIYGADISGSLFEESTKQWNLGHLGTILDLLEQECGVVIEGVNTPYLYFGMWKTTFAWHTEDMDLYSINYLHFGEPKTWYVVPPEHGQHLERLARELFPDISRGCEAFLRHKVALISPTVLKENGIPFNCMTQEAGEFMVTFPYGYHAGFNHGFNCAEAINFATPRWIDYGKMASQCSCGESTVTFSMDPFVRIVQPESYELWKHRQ
Tau fibril FP: qHTS for Inhibitors of Tau Fibril Formation, Fluorescence Polarization; Microtubule-associated protein tau (Homo sapiens), P10636; K18 P301L tau heparin fibrillization, Alexa594 FP, 6 h; Potency, µM (doses to about 57.7 µM), for inactives: at the highest dose activity, negative = inhibition, actives largely listed as inhibitors; actives 0.39% (n = 280,000); AID 1468, 2008; note: potency is the fitted concentration of half-maximal effect; nearly all actives have a fitted effect of over 55% in size
Target sequence (P10636 561-689 P618L limits assumed): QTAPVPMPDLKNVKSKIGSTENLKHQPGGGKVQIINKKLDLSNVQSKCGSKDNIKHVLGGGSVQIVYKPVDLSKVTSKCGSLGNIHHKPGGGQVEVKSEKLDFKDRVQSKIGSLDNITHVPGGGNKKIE
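Human tau K18 […] P301L fragment, 15 uM unlabeled plus 0.24 uM Alexa 594-labeled tau (final), with compound and 20 uM heparin in 100 mM sodium acetate pH 7; 6 hr at 37 C, then Alexa 594 FP read.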
Sfp inh: qHTS Assay for Inhibitors of Bacillus subtilis Sfp phosphopantetheinyl transferase (PPTase); 4'-phosphopantetheinyl transferase ffp (Bacillus subtilis), Q9F4F7; Biochemical Sfp PPTase activity, qHTS; Potency, µM, inactives show largest response in the series, negative = inhibition, hits mostly inhibitors; actives 3.5% (n = 310,000); AID 1490, 2009;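 note: the enzyme is Sfp with the accession as filed and its product quenches rhodamine fluorescence; potency is the fitted concentration of half-maximal effect; 0% = enzyme reaction without inhibitor and -100% = no enzyme wells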
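Sfp 15 nM + cpd, 15 min RT; start w/ rhodamine-CoA 5 uM, BHQ-2-YbbR 12.5 uM (final); 50 mM Hepes pH 7.6, 10 mM MgCl2, 0.01% NP-40, 0.01% BSA; read 525/598 nm at 0 and 30 min.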
Tau fibril ThT: qHTS for Inhibitors of Tau Fibril Formation, Thioflavin T Binding | Microtubule-associated protein tau (Homo sapiens), P10636 | recombinant tau K18 P301L, heparin-induced fibrillization, ThT fluorescence | Potency, µM (titrated, usually from 57.4 µM), for inactives: at the highest dose activity, negative = inhibition, hits mostly inhibitors | actives 2.1% (n = 270,000) | AID 1460, 2008; note: potency is the fitted concentration of half-maximal effect; nearly all actives have a fitted effect of over 55% in size
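K18 P301L tau (15 uM + 0.24 uM Alexa 594-tagged), heparin 20 uM, NaOAc pH 7, 6 h 37 C; ThT 30 uM, 1 h RT, ex 450/em 510 nm.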
Tau fluor counter: Counterscreen qHTS for Inhibitors of Tau Fibril Formation, Fluorescence Polarization. actives 0.93% (n = 280,000). Potency, µM (highest dose often 57.7 µM), inactives show top-dose activity change, negative = decrease. tau K18 P301L Alexa594 fluorescence, heparin fibrillization; note: potency is the fitted concentration of half-maximal effect; nearly all actives have a fitted effect of over 55% in size
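Human tau K18 P301L (15 uM unlabeled, 0.24 uM Alexa 594-labeled) in 100 mM sodium acetate pH 7 with 20 uM heparin, 6 hr at 37 C. ThT 30 uM added, 1 hr ambient; Alexa 594 FP and total fluorescence read at 555/632 nm.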
An asterisk follows results filed as active; u = inconclusive; x = not tested or not shown; [ ] = another dose, or the depositor's remark. Rows were chosen to be rich in hits. Some 5.3% of all compounds tested hit in one or more screens of this group. Unless noted, calls come from the whole dose curve; as a rule, active = well fitted curve in the direction sought with a large enough effect; inconclusive = small, poorly fitted or top-dose-only effect, or another doubt; inactive = no such curve, though single readings can be large; an effect the other way counts as inactive or inconclusive. Unless noted, % is set by controls: 0 for no effect and ±100 for the full control effect.

SMILES	FBPA coupling cs	KDM4E inh	Tau fibril FP	Sfp inh	Tau fibril ThT	Tau fluor counter
CCOC(=O)N1CCc2c(sc3c2c(=O)n(Cc2ccccc2)c(=O)n3CC(=O)Nc2ccc(C)c(C)c2)C1	x	x	u	x	0%	-25%
Cc1ccc(C)c2[nH]c(=O)c(CN(Cc3ccc4c(c3)OCO4)Cc3nnnn3Cc3ccco3)cc12	-6	u	4%	50µM*	-2%	-11%
CCCCCCN1C=C/C(=C\C=C(C#N)C#N)c2ccccc21	-5	3%	-19%	5%	u	-10%
O=C(O)CCNc1ccc2c(c1)OCCO2	-41*	4%	u	50µM*	u	-25%
Cc1ccc(CC(=S)N2CCOCC2)cc1	3	-18%	-7%	35µM*	-6%	-4%
O=C(Nc1ccc(N2CCOCC2)cc1)Nc1ccc(Cl)c(Cl)c1	2	4%	u	-23%	13µM*	8.9µM*[quencher]
COc1ccc(NC(=S)Nc2ncccc2C)c(OC)c1	3	9%	7%	-26%	u	-24%
O=C(c1cnccn1)N1CCC[C@@]2(CCN(Cc3cc(C(F)(F)F)cc(C(F)(F)F)c3)C2)C1	-1	x	x	-26%	x	x
CC(C)C(=O)Nc1ccc(NC(=S)NC(=O)c2ccc([N+](=O)[O-])cc2)cc1	-1	4%	-2%	-1%	7.1µM*	-28%
CC(C)(C)CC(C)(C)c1cc(Cc2cc(C(C)(C)CC(C)(C)C)cc(-n3nc4ccccc4n3)c2O)c(O)c(-n2nc3ccccc3n2)c1	x	x	x	14%	x	x
COCCn1c(-c2ccc(-c3ccccc3Cl)o2)nc2c1c(=O)[nH]c(=O)n2CC(C)C	1	-3%	-2%	18µM*	-8%	-9%
O=C(CN1C(=O)COc2ccccc21)NCCCN1CCN(Cc2ccccc2)CC1	1	-4%	1%	9%	5%	9%
CC(O)(c1ccc(Cl)cc1)c1ccc(Cl)cc1	-2	x	x	3%	x	x
CSS(=O)(=O)c1cccc2cccnc12	-4	2.5µM*	u	20µM*	u	-12%
CCN(c1ccccc1)S(=O)(=O)c1ccc2[nH]cc(C(=O)NC3CCCCC3)c(=O)c2c1	x	x	3.5µM*	x	u	u
CC(=O)N(Cc1ccco1)c1nc(C(=O)Nc2ccc(Cl)cc2)c(C)s1	4	-6%	0%	20µM*	-10%	-20%
CNc1nc(-c2ccccc2C)nc2ccccc12	0	x	x	u	x	x
COc1ccc(-c2cc(C3C4C=CCC(C)C4C(=O)N3Cc3ccccc3)ccc2F)cc1OC (centres undefined)	-1	x	x	-19%	x	x
COc1ccc(OC2C=CC(C#Cc3ccc(C(C)(C)C)cc3)OC2CO)cc1 (centres undefined)	-2	x	5%[11.6 µM]	15%	u	-28%[11.6 µM]
Cc1cccc(NC(=O)CSc2nc3c(c(=O)[nH]2)CN(Cc2ccc4c(c2)OCO4)CC3)c1C	x	x	0%	x	-3%	-12%
COc1cc(C(=S)N2CCCCC2)ccc1O	-37*	2%	-13%	45µM*	-23%	-17%
C=CCSC1=N/C(=C\C=C\c2ccco2)C(=O)S1	-8	u	u	56µM*	13µM*	u
Cc1ccccc1NC1c2ccccc2C(=O)N1Cc1ccco1 (centres undefined)	-1	-5%	-3%	28µM*	u	-12%
c1cncc(-c2nn3c(Cn4nnc5ccccc54)nnc3s2)c1	-1	u	-10%	32µM*	-16%	-13%
N#CC(=C=[N-])c1nc2ccccc2nc1-[n+]1ccccc1	0	-9%	-4%	5%	u	-18%
SMILES	FBPA coupling cs	KDM4E inh	Tau fibril FP	Sfp inh	Tau fibril ThT	Tau fluor counter
O=C(NCc1ccco1)C1CCCN(S(=O)(=O)c2ccc(-n3cnnn3)cc2)C1 (centres undefined)	1	u	-17%	40µM*	u	-12%
O=C(Nc1ccccc1F)Nc1cccc2ccc(O)cc12	-22	u	u	-24%	16µM*	14µM*[quencher]
COc1ccc(S(=O)(=O)c2cn(CC(=O)Nc3cc(C)ccc3C)c3ccccc3c2=O)cc1	x	x	-5%	x	6%	-6%
CCOC(=O)/C(C#N)=C1\C(=O)N(Cc2ccccc2)c2ccccc21	-26	2%	u	35µM*	35µM*	u
O=C(Cc1cccs1)NCCSc1c(-c2ccc(Cl)cc2)[nH]c2ccccc12	-6	u	-14%	5%	-15%	7.1µM*[quencher]
c1ccc(Cn2c(SCc3nc4ccccc4s3)nnc2-c2ccco2)cc1	-1	-10%	-2%	20µM*	-18%	1%
COc1c(OC(C)=O)ccc(/C=C/c2ccc3ccccc3n2)c1[N+](=O)[O-]	1	-2%	u	-1%	10µM*	16µM*[quencher]
Fc1cc(F)c2nc(Nc3nc4cc5c(cc4s3)OCO5)sc2c1	-3	194%	4%	3%	u	5µM*[quencher]
O=c1cc(CO)oc(C(Nc2ccccn2)c2ccccc2Cl)c1O (centres undefined)	1	u	u	50µM*	u	-15%
C/C=C/C=C/C(=O)N1CC2(CC(c3cccc(NC(=O)/C=C/C)c3)=NO2)C[C@@H]1C(N)=O (some centres undefined)	1	1%	-9%	28µM*	7%	9%
O=C1CC(SCc2nc3ccccc3[nH]2)C(=O)N1c1cccc(Cl)c1 (centres undefined)	-2	u	1%	-1%	u	-21%
N[C@H](C(=O)O)[C@H]1C[C@@H]1C(=O)O	x	7%	1%	-1%	-6%	-5%
COC(=O)c1ccc(C(=S)N2CCOCC2)cc1	5	3%	-5%	22µM*	-4%	-4%
COc1ccc(CCNC(=O)C2COc3ccccc3C2)cc1OC (centres undefined)	x	x	0%	x	-12%	-5%
COc1cc(NC(=O)CN2C(=O)CN(C)C(=O)c3ccccc32)cc(OC)c1OC	x	x	2%	x	0%	-2%
CCOC(=O)C1=C(O)/C(=C\c2cccs2)N=C1C	2	-11%	1%	11%	u	-5%
CCOC(=O)c1cccc(NC(=O)Cn2c(=O)c3cccn3c3ccccc32)c1	x	x	13µM*	x	u	u
Cc1c(C(=O)Nc2ccc(Br)cc2)cnn1C	-4	10%	-4%	-21%	-4%	-7%
CC(C)(C)c1ccc(C(=O)Nc2ccc(Cl)cc2)cc1	-1	4%	0%	-6%	-11%	-12%
Cc1cc(C)n(CCc2nc(-c3cccs3)cs2)n1	-4	-6%	4%	u	-6%	-5%
